Screens as filed in PubChem BioAssay.
This excerpt belongs to a sample that is enriched for hits.
DT40 TDP1 CPT = qHTS for Inhibitors of human tyrosyl-DNA phosphodiesterase 1 (TDP1): qHTS in cells in presence of CPT; Potency, µM (doses to about 46.2 µM), without a hit: at the highest dose activity change, negative = growth inhibition, actives largely listed as inhibitors; AID 686979, 2013; chicken DT40 Tdp1-/-;hTDP1 cells + 20 nM CPT, ATP luminescence, 48 h; actives 12% (n = 420,000); also: potency is read from the fitted curve at half-maximal effect; nearly all actives have a fitted effect of over 55% in size
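Chicken DT40 Tdp1-/- cells stably complemented with human TDP1 were seeded at 400 cells/well in medium containing 20 nM camptothecin, exposed to pin-transferred compounds, and grown at 37 °C for at least 48 hr. Viability was read as ATP luminescence.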
HT1080 IDH1KD tx = qHTS for induction of synthetic lethality in tumor cells producing 2HG: qHTS for the HT-1080-IDH1KD cell line; HT-1080 IDH1 knockdown viability, ATP luminescence, 48 h; Potency, µM (highest dose often 46.1 µM), inactives show top-dose activity, negative = toxicity, usual class: cytotoxic; actives 2% (n = 360,000);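 also: potency is read from the fitted curve at half-maximal effect; 0% = DMSO wells and -100% = cell-free medium wells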
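Cytotoxicity counter-line: IDH1KD HT-1080, 48 h, CellTiter-Glo. Curves classed by r2, magnitude and activity.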
TDP1 cell noCPT = qHTS for Inhibitors of human tyrosyl-DNA phosphodiesterase 1 (TDP1): qHTS in cells in absence of CPT. DT40 Tdp1-/- hTDP1 cells, no CPT, ATP luminescence, 48 h. Potency, µM (series often up to 46.2 µM), for inactives: top-dose activity change, negative = growth inhibition, usual class: inhibitors. actives 15% (n = 420,000). AID 686978, 2013; also: potency is read from the fitted curve at half-maximal effect; nearly all actives have a fitted effect of over 55% in size
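Readout: luminescence from CellTiter-Glo after 30 min in the dark at RT. Cells: DT40 Tdp1-/- with stable hTDP1, 400/well. Exposure: compounds alone, ≥48 hr, 37 °C.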
HT1080-NT tox = qHTS for induction of synthetic lethality in tumor cells producing 2HG: qHTS for the HT-1080-NT fibrosarcoma cell line; HT-1080-NT fibrosarcoma viability, CellTiter-Glo ATP luminescence, 48 h; Potency, µM (doses to about 46.1 µM), for the others: at the highest dose activity, negative = less viability, usual class: cytotoxic; actives 1.6% (n = 360,000); AID 686970, 2013;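 also: NT is the 2HG producing partner of a matched IDH1 knockdown line; potency is read from the fitted curve at half-maximal effect; 0% = DMSO-treated cells and -100% = media-only wells without cells; nearly all actives have a fitted effect of over 55% in size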
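Compounds were tested in concentration-response format on HT-1080-NT cells for 48 hours at 37 degrees C. Cell viability came from CellTiter-Glo luminescence; curves were classified by r2, response magnitude and activity.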
IL-1B inflam inh = qHTS for Inhibitors of Inflammasome Signaling: IL-1-beta AlphaLISA Primary Screen | THP-1 LPS/ATP IL-1B secretion, AlphaLISA, 16 h; stronger effect = lower value | activity change, % at 57.5 µM | actives 4.7% (n = 360,000); in the data active = activity change below about -50%; inconclusive = mostly about -30% to -49%
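THP-1 cells pretreated 1 hr with compounds (up to 57.5 uM final), then stimulated with LPS (250 ng/mL final) plus ATP (1.25 mM final); secreted IL-1B measured by AlphaLISA after 16 hr, decreased signal indicating inhibition.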
12-LOX inh = Primary qHTS assay for inhibitors of human arachidonate 12S-lipoxygenase (ALOX12): Round 2; Potency, µM (highest dose often 108 µM), inactives show at the highest dose activity change, negative = inhibition, hits mostly inhibitors; AID 1671190, 2021; purified 12hLO, xylenol orange hydroperoxide absorbance; actives 1.1% (n = 580,000); also: potency is read from the fitted curve at half-maximal effect
Target sequence (P18054 whole entry, looked up): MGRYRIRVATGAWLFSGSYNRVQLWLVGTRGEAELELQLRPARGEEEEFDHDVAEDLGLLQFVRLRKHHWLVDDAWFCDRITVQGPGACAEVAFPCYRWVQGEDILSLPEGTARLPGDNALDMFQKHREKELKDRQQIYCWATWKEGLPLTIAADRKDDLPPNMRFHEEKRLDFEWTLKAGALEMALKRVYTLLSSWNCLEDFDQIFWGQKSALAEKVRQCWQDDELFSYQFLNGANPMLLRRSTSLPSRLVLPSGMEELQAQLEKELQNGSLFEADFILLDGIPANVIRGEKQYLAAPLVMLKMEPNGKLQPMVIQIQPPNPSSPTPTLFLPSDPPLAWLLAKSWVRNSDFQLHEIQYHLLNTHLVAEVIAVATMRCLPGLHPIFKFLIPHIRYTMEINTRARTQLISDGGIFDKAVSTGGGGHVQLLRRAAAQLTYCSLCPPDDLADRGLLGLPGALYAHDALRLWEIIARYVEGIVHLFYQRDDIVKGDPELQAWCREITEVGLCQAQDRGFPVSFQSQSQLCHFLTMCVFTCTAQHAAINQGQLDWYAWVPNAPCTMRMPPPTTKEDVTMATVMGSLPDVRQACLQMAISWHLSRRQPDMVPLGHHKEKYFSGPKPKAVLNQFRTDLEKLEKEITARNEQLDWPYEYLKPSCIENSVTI
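Hydroperoxide product was detected by ferrous iron/xylenol orange as the 573 to 405 nm absorbance ratio. Arachidonic acid at 40 uM (final) was turned over for 30 min at room temperature by 150 nM human 12hLO, pH 7.0 Hepes buffer, after 15 min compound preincubation.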
The depositor's hits bear a star; i = inactive; ? = inconclusive; nt = no result given; [ ] = dose if it differs, or a comment. Unless noted, calls follow the shape of the dose curve; as a rule, active = well fitted curve in the direction sought with a large enough effect; inconclusive = small, poorly fitted or top-dose-only effect, or another doubt; inactive = no such curve, though single readings can be large; an effect the other way counts as inactive or inconclusive. Unless noted, % is scaled to controls: 0 for no effect and ±100 for the full control effect.

SMILES	DT40 TDP1 CPT	HT1080 IDH1KD tx	TDP1 cell noCPT	HT1080-NT tox	IL-1B inflam inh	12-LOX inh
CCOc1ccc2cc(C#N)c(SCC(=O)N3CCC(C)CC3)nc2c1	?	0.8%	20.6µM*	-3.2%	-3.2	-8.6%
CCN(CC)S(=O)(=O)c1ccc2oc(C(=O)NCc3ccccc3OC)c(C)c2c1	7.31µM*	nt	10.3µM*	nt	nt	-13.6%
CC1=C(C(=O)N(C(C)C)C(C)C)CC(CC(=O)NCCCN(C)C)C(=O)N1Cc1ccc(F)cc1 (configuration not stated)	4.2%	2.5%	3.6%	31.1%	8.6	?
COc1cc2c(cc1NC(=O)CN(C)Cc1ccc(OC)c(OC)c1)oc1ccccc12	16.4µM*	?	16.4µM*	?	-24.7	-2.1%
Oc1ccc(NCc2cccc(OCc3ccccc3)c2)cc1	14.6µM*	?	20.6µM*	?	57.5	i
O=C(Nc1ccc(N2CCOCC2)cc1)c1cn2ccccc2n1	13µM*	?	10.3µM*	-24.6%	-13.6	3.4%
CC1COc2ccccc2N1S(=O)(=O)c1ccc(Cl)cc1 (configuration not stated)	-4.7%	-25.1%	23.1µM*	-13.0%	20.7	2.9%
CCCCSCCCNC(=O)CN1C(=O)COc2ccc(S(=O)(=O)N3CCC(C)CC3)cc21	nt	nt	nt	nt	nt	-5.4%
CCCCn1c(=O)[nH]c(=O)c2c1nc(CN1CCN(S(=O)(=O)c3ccc(F)cc3)CC1)n2CC	nt	nt	nt	nt	nt	-21.3%
Fc1ccc(Br)cc1C1C=C(c2ccc(Br)s2)Nc2ncnn21 (configuration not stated)	0.92µM*	1.16µM*	0.651µM*	1.3µM*	-11.1	nt
Cn1c(/C=C/c2ccccc2[N+](=O)[O-])nc2ccccc2c1=O	?	3.6%	?	0.6%	-5.2	3.6%
CN1CCN(c2ccc(-c3ccc4ccccc4n3)cc2)CC1	?	?	18.4µM*	?	-65.3*	4.5%
CC(=O)NCCNc1nc2c(-c3ccc(C)cc3)nnn2c2ccccc12	-5.3%	nt	-17.6%	nt	nt	2.1%
COc1ccc(CN(C)CC(=O)Nc2ccccc2C(F)(F)F)cc1	?	-0.7%	?	-14.5%	15.5	-14.3%
Cc1nn(CC(C)C)c2sc(C(=O)N3CCN(S(=O)(=O)c4cc(F)ccc4F)CC3)cc12	nt	nt	nt	nt	nt	1.9%
O=[N+]([O-])c1cccnc1C1OCCO1	17.6%	14.9%	1.7%	7.5%	6.0	-25.6%
Cc1ccc(-c2nc3s/c(=C\c4ccco4)c(=O)n3n2)cc1	-21.1%	0.4%[9.24 µM]	-12.1%	-13.8%	28.0	?
O=C(COC(=O)c1cc(-c2ccccc2)nc2ccccc12)c1ccc(Br)cc1	?	nt	?	nt	nt	-24.4%
Cc1cc(NC(=O)c2ccc3c(c2)C(=O)N(C2CCCCC2)C3=O)no1	?	21.8%	14.6µM*	15.2%	11.7	0.0%
CSc1nc(C(=O)N2CCCC(N3CCN(c4ccccc4C)CC3)C2)cs1 (configuration not stated)	20.6µM*	-3.9%	18.4µM*	-19.4%	4.6	-0.2%
CC(NC(=O)CCc1c[nH]c2ccccc12)c1ccncc1 (configuration not stated)	nt	nt	nt	nt	nt	2.9%
O=C(c1cccc(F)c1)N1CCC2(CC1)CCN(c1ccccn1)CC2	?	nt	?	nt	nt	3.9%[57.4 µM]
COc1ccc2[nH]c(=O)c(CN(C)S(C)(=O)=O)cc2c1	nt	nt	nt	nt	nt	0.4%
O=C(COc1ccc(F)cc1Cl)Nc1cccc(S(=O)(=O)N2CCCC2)c1	?	2.3%	-25.7%	1.3%	-52.2*	-9.8%
CN(CCC#N)C(=O)CNC(=O)C1CCCN(S(=O)(=O)c2ccc(Cl)cc2)C1 (configuration not stated)	nt	nt	nt	nt	nt	-18.7%
SMILES	DT40 TDP1 CPT	HT1080 IDH1KD tx	TDP1 cell noCPT	HT1080-NT tox	IL-1B inflam inh	12-LOX inh
COc1ccc(CCn2c(=N)c(C(=O)NCc3ccco3)cc3c(=O)n4ccccc4nc32)cc1	?	12.6µM*	23.1µM*	?	-53.6*	-13.1%
CC1=C(C(=O)OC2CCCC2)C(c2c(F)cccc2Cl)CC(=O)N1 (configuration not stated)	?	nt	14.6µM*	nt	nt	6.2%
Cc1cc(C)c2cc(CN(CCO)C(=O)NC3CCCCC3)c(=O)[nH]c2c1	6.0%	-4.4%	7.0%	-2.5%	-52.4*	27.3%
CN(C)C(=O)CNC(=O)c1ccc(C(F)(F)F)cc1	nt	nt	nt	nt	nt	45.5%
C=CC[C@H](CC(=O)OC(C)(C)C)C(=O)OC[C@H]1CCCN1C(=O)[C@@H](CC=C)CC(=O)N(CCO)Cc1ccccc1	18.4µM*	-11.8%	20.6µM*	-6.6%	?	-12.4%
CCC1CCCCN1C(=O)c1cc(COc2ccc3ncccc3c2)on1 (configuration not stated)	1.84µM*	?	1.03µM*	-21.8%	-19.0	2.9%
O=C(c1cccc(F)c1)N1CCC2(CC1)CCN(c1ncccn1)CC2	?	nt	18.4µM*	nt	nt	-7.6%[57.4 µM]
CCOCCCn1c(C)nc2c(c1=O)c1nc3ccccc3nc1n2CCC1=CCCCC1	?	?	?	?	-72.7*	?
O=C(c1ccc2nc[nH]c2c1)N1CCN(c2ncc(C(F)(F)F)cc2Cl)CC1	14.6µM*	-15.5%	18.4µM*	-1.3%	-13.5	0.0%
C=CC[C@@H](Cc1ccc(F)cc1)C(=O)OC[C@H]1CCCN1C(=O)[C@@H](CC=C)CC(=O)N(CCO)Cc1ccccc1	14.6µM*	-27.7%	13µM*	-18.3%	-56.0*	6.0%
Cc1ccccc1CNc1ncnc2c1ncn2[C@@H]1O[C@H](CO)[C@@H](O)[C@H]1O	?	nt	11.9µM*	nt	nt	nt
COc1cccc(NC(=O)N2C[C@@H](F)C[C@H]2C(=O)N2CCCCC2)c1	nt	nt	nt	nt	nt	-7.1%
CCCNC(=O)c1cc2n(n1)CCCN(Cc1ccc(C)cc1)C2=O	-16.5%	nt	-11.7%	nt	nt	-20.0%
CC1CCCN(c2nc(NCc3ccco3)nc(N)c2[N+](=O)[O-])C1 (configuration not stated)	?	-12.5%	?	?	-12.2	-28.1%
CCOP(=O)(OCC)c1nc(-c2cccs2)oc1NCc1ccc(F)cc1	nt	nt	nt	nt	nt	-0.3%
Cc1ccc(-c2c(C(=O)N3CCN(c4cccc(C)c4C)CC3)oc(=O)c3ccccc23)cc1	?	nt	20.6µM*	nt	nt	-31.9%
CN(C)[C@@H]1CO[C@H](CNC(=O)c2cccs2)[C@H]1O	nt	nt	nt	nt	nt	21.5%[176 µM]
COc1ccc(CN2CCCC3(Cc4ccccc4CN(C(C)=O)C3)C2)cc1 (configuration not stated)	nt	nt	nt	nt	nt	8.4%[6.33 µM]
